From paper PMC4336329 (PLoS ONE, 2015)
Hit rate of the full screen: of about 310,000 compounds, about 14,000 (4.5%) showed an effect of 50% or more. The effect is printed as a negative number. The entries come from a sample that favours strong results as a whole.

Biological target: human ether-à-go-go-related gene (hERG) potassium channel (human, UniProt Q12809)
Test: primary screen, population patch clamp on CHO cells stably expressing hERG; higher = less effect of the substance
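Further: peak tail current of the secondary pulse compared with the same well before compound.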

Chain of human ether-à-go-go-related gene (hERG) potassium channel (Q12809 whole entry, looked up): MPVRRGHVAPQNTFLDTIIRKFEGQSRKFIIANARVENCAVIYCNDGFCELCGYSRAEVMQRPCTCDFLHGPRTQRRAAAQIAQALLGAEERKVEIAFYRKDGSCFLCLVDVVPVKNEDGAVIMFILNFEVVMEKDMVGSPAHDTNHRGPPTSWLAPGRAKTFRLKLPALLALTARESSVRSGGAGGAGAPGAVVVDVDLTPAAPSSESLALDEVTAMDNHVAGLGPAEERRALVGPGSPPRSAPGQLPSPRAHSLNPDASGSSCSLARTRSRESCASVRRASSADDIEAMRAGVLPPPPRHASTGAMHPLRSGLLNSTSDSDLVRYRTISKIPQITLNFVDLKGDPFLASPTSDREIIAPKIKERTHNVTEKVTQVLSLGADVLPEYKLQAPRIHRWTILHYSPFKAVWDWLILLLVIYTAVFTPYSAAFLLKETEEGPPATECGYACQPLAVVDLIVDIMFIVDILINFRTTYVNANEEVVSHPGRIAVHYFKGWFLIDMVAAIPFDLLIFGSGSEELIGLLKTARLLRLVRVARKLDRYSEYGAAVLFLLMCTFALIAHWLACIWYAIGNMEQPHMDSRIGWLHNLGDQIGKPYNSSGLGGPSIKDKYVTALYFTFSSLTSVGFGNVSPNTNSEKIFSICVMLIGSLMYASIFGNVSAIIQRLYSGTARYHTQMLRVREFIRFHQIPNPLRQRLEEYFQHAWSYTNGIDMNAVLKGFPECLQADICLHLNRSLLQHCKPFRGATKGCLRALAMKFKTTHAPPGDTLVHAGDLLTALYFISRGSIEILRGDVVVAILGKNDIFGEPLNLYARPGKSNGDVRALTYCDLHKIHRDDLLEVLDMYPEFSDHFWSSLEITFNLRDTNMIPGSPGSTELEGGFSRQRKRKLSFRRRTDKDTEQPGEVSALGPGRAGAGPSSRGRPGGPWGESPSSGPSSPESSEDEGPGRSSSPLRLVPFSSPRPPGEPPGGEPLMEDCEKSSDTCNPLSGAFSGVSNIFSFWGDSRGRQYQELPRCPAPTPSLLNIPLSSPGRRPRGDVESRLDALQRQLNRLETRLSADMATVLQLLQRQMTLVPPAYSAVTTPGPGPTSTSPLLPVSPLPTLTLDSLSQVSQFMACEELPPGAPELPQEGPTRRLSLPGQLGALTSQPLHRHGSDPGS

SMILES | hERG current change (%, negative = inhibition) at 10uM
CCOC(=O)c1ccc(-n2c(CN3CCC(C(N)=O)CC3)nc3ccc([N+](=O)[O-])cc3c2=O)cc1 | -27.3%
Cc1nnc2ccc(-c3ccc(NS(=O)(=O)c4ccc(F)cc4F)cc3)nn12 | -25.2%
O=CN1CCCN(Cc2nc(Cc3ccccc3F)no2)CC1 | 16.1%
CC(CC(=O)Nc1cccc(Cl)c1)c1ccccc1 (centres unmarked) | -6.32%
Cn1nnnc1SCCNCc1ccccc1OCc1ccccc1 | -9.36%
Cc1ccc(N2CC(C(=O)Nc3ccc(S(=O)(=O)Nc4nccc(C)n4)cc3)CC2=O)cc1 (centres unmarked) | 3.17%
Nc1nc(N2CCCCC2)nc(N(c2ccccc2)c2ccccc2)n1 | 17.1%
O=C(c1coc(=O)c2ccccc12)N1CCN(Cc2ccccc2)CC1 | -51.2%
CC(CC(=O)N1CCN(c2ccccc2)CC1)S(=O)(=O)c1ccc2c(c1)NC(=O)CO2 (centres unmarked) | -20.1%
CCCc1cc(=O)oc2cc(OCC(=O)N3CCN(Cc4ccc5c(c4)OCO5)CC3)ccc12 | -57%
Cc1ccc(S(=O)(=O)NC(C)(C)CN2CCNCC2)cc1 | -9.34%
COc1ccc(-[n+]2c(-c3ccccc3)cc(-c3ccccc3)cc2-c2ccccc2)cc1.[O-][Cl+3]([O-])([O-])[O-] | -71.9%
CCn1c(COc2ccccc2C)nnc1SCC(=O)O | 16.3%
Br.COc1ccc(Nc2nc(-c3sc(NC(C)=O)nc3C)cs2)cc1 | 3.32%
COc1ccc(S(=O)(=O)NCc2ccncc2)cc1NC(=O)c1ccc(Cl)cc1 | -67.4%
O=C(Nc1ccc(Br)cc1)/C(=C/c1cccc([N+](=O)[O-])c1)NC(=O)C1CCCCC1 | -16%
CN(CC(=O)Nc1ccc(F)cc1)C(=O)c1cc([N+](=O)[O-])ccc1N1CCOCC1 | -24.9%
Cc1nnc(SCC(=O)Nc2cccc(Cl)c2)n1CC1CCCO1 (centres unmarked) | -7.41%
COc1cccc(NC(=S)N(CCCN2CCOCC2)Cc2cn(C)c3ccccc23)c1 | -10.7%
Cc1cccc(-c2cc(C(=O)NCc3ccccn3)c3ccccc3n2)c1 | -18%
CC(C)N(C(=O)c1sc2cc([N+](=O)[O-])ccc2c1Cl)C(C)C | -13.4%
O=C(CCOc1ccccc1)OCC(=O)c1cc2ccccc2o1 | -10.3%

SMILES | hERG current change (%, negative = inhibition) at 10uM
COc1ccccc1C(O)P(=O)(OCC(C)C)c1ccc(N(C)C)cc1 (centres unmarked) | -0.204%
CCN(CC)CCn1c2c(c(SCC(=O)Nc3ccccc3Cl)nc1=O)CCCC2 | -55.6%
O=C(N/N=C/C(Br)=C/c1ccccc1)c1ccncc1 | 0.715%
COc1ccc(NS(=O)(=O)c2ccc(Oc3ncccn3)cc2)cc1 | 3.85%
c1ccc2c(c1)Sc1ccccc1-n1cnnc1-2 | -20.3%
O=C1CC(c2ccccc2)CC(O)=C1C=NCCN1CCN(C(=O)Nc2ccccc2)CC1 (centres unmarked) | -64.4%
Cc1ccc(N(C)S(=O)(=O)c2ccc3[nH]cc(C(=O)NCCCN4CCOCC4)c(=O)c3c2)cc1C | -16.5%
COc1cc(NC(=O)COc2cccc3c2OC(C)(C)C3)cc(OC)c1OC | -6.09%
CCOc1ccccc1-n1c(SCC(=O)Nc2ccccc2C(=O)O)nc2ccccc2c1=O | 8.39%
Cc1ccc(-c2cc(-c3ccc(C)cc3)[n+](-c3ccc(C(=O)[O-])cc3)c(-c3ccc(C)cc3)c2)cc1 | -26.8%
COCCNC(=O)Cn1nc(-c2ccc(Cl)cc2)c2ccccc2c1=O | 8.83%
O=C(NCCCN1CCCC1=O)Nc1ccc(F)c(Cl)c1 | -1.92%
CCOC(=O)CSc1nc2c(sc3ccccc32)c(=O)n1CCCN1CCOCC1 | -65.9%
O=C(NCCCn1ccnc1)/C(=C\c1ccccc1Cl)NC(=O)c1ccccc1 | -41.2%
N=c1c(S(=O)(=O)c2ccc(Cl)cc2)cc2c(=O)n3ccccc3nc2n1Cc1ccco1 | 13.1%
CS(=O)(=O)Nc1ccc2c(c1)ncn2CCc1ccccc1 | -26.4%
COc1ccc(OCC(=O)NNC(=O)c2nn(C)c(=O)c3ccccc23)cc1 | -21.1%
Cc1ccc(Cl)cc1NC(=S)N(CCCN1CCN(C)CC1)Cc1ccco1 | -52.3%
COc1ccc(N2CCN(CCCn3c(=S)[nH]c4ccccc4c3=O)CC2)cc1 | -36.7%
COc1ccc(Cl)cc1NC(=O)C1CCN(C(=O)C2CC(=O)N(c3ccc(C)cc3)C2)CC1 (centres unmarked) | -60.4%
Cc1ccnc(Nc2nc3ccccc3s2)n1 | -4.71%
N#Cc1ccc(OCC(=O)OCCCOC(=O)COc2ccc(C#N)cc2)cc1 | -66.8%

SMILES | hERG current change (%, negative = inhibition) at 10uM
Cc1cc(NS(=O)(=O)c2ccc(NC(=O)CSc3nnc(-c4ccco4)n3C)cc2)nc(C)n1 | 5.75%
CC(C)c1ccc(S(=O)(=O)N2CCN(C(C)C(=O)N3CCCC3)CC2)cc1 (centres unmarked) | -11.8%
COCCNC(=O)CCc1c(C)nc2c(c(C)nn2-c2ccc(C)c(C)c2)c1C | -3.85%
CCOCCCNC(=S)N1C2CCC1CC(NC(=O)NC1CCCCC1)C2 (centres unmarked) | 1.88%
COc1cccc(C2c3[nH]c4ccccc4c3CCN2Cc2ncc[nH]2)c1 (centres unmarked) | -49.4%
CN1CCN(c2ccc(Cl)cc2NC(=O)CCN2C(=O)c3ccccc3C2=O)CC1 | -7.06%
CCOc1ccc2[nH]c3c(N4CCC5(CC4)OCCO5)ncnc3c2c1 | 5.84%
Cc1occc1C(=O)N1CCN(S(C)(=O)=O)CC1 | 7.58%
CSCC[C@H](NC(=O)C1=NN(c2c(F)c(F)cc(F)c2F)C(=O)CC1)c1nc2ccccc2[nH]1 | -13.3%
COc1ccc(S(=O)(=O)NCC2CCCN(Cc3ccc(O)cc3)C2)cc1 (centres unmarked) | -59.2%
Cc1c(C)c2ccc(OCC(=O)N3CCN(C(=O)C4COc5ccccc5O4)CC3)cc2oc1=O (centres unmarked) | -60.9%
CCOC(=O)C1CCN(C(=O)/C(=C/c2ccccc2)NC(=O)c2ccccc2)CC1 | -30%
CC1=N/C(=C/c2cc(Br)cc(Br)c2O)C(=O)O1 | 17%
CCOc1ccc(C(=O)Nc2nc(C)cc(C)n2)cc1[N+](=O)[O-] | -49.6%
COc1ccc(S(=O)(=O)N(CC(=O)Nc2ccccc2C(=O)N2CCOCC2)c2ccc(F)cc2)cc1 | -57%
Cc1cc(N2CCN(c3ccccc3)CC2)n2ncnc2n1 | -31.2%
Cc1ccc(S(=O)(=O)NCC(=O)N(c2ccccc2)C(C(=O)NCc2ccccc2)c2ccco2)cc1 (centres unmarked) | -6.04%
CCc1ccc(-c2nc(CN3CCC(C(=O)NCCc4ccc(OC)c(OC)c4)CC3)c(C)o2)cc1 | -76.2%
COc1cc(/C=N/Nc2cccc(C)c2)ccc1OC(=O)c1ccco1 | 23.4%
CC(=O)Nc1c(O)nc(C)[nH]c1=O | 6.51%
CCOc1ccc(S(=O)(=O)N2CCCCC2)cc1NC(=O)c1c(CC)noc1C | 11.8%
c1ccc(CN2CCN(c3nc(-c4ccccc4)nc4ccccc34)CC2)cc1 | 8.72%

SMILES | hERG current change (%, negative = inhibition) at 10uM
COCCCNC(=O)CSc1nc2ccccc2c(=O)n1Cc1ccc2c(c1)OCO2 | 12.4%
Cc1ccc(C(=O)N/C(=C\c2ccccc2F)c2nc(=S)[nH][nH]2)cc1 | 14.4%
COc1ccc(NC(=O)CN(c2ccc(OC)c(Cl)c2)S(=O)(=O)c2ccccc2)c(OC)c1 | 8.77%
COc1cccc(N2C(=O)C3C(C2=O)C3(c2ccccc2)c2ccccc2)c1 (centres unmarked) | -3.19%
O=C1CC(C(=O)N2CCc3ccccc32)CN1c1ccc(F)cc1 (centres unmarked) | -55.3%
CC(=O)Nc1ccc(Nc2ncnc3c2cnn3-c2ccccc2)cc1 | 12.9%
O=[N+]([O-])c1ccc(-[n+]2c(-c3ccccc3)cc(-c3ccccc3)cc2-c2ccccc2)cc1.[O-][Cl+3]([O-])([O-])[O-] | 4.73%
Cn1c2ccccc2c2cnn(CC(=O)N3CCCCC3)c(=O)c21 | -10.4%
COCCN(C(=S)Nc1ccc(C)cc1)C(C)c1cccnc1 (centres unmarked) | -22.9%
Cl.NCCC(=O)N1c2ccccc2Sc2ccc(Cl)cc21 | -10.8%
COc1cc(N2CCOCC2)ccc1/C=C1\C(=O)NC(=O)N(Cc2ccc3c(c2)OCO3)C1=O | 16.5%
O=C(Nc1ccccc1N1CCOCC1)c1ccc([N+](=O)[O-])o1 | -17.9%
CCN(Cc1ccncc1)C(=O)c1cc(COc2ccc(C)c(C)c2)on1 | -69.5%
O=C(CN1CCN(S(=O)(=O)c2cc(Cl)ccc2Cl)CC1)c1ccc(O)c(O)c1 | 26.3%
CCCN1CCN(C(=O)c2cccc3c2C(=O)N(CCOC)C3)CC1 | 13%
COc1cc2c(cc1OC)-c1c3c(cc4c1[C@@H](C2)N(C)CC4)OCO3 | -31.7%
CN1CCCC(C(=O)c2ccc(Cl)cc2)C1 (centres unmarked) | -23%
COc1ccc(F)cc1CN1CCN(CC(=O)N2CCc3ccccc32)CC1 | -48.1%
Cc1nnc(NC(=O)c2ccc(S(=O)(=O)N3CC(C)CC(C)C3)cc2)o1 (centres unmarked) | 5.33%
COc1cc(CN2CCCCC2)ccc1OCc1ccccc1.O=C(O)C(=O)O | -35.1%
